Only some compounds are listed: those with a hit (about 1.8% of all), similar ones and a draw of the others.
EWS-Fli inh: EWS/Fli-driven NR0B1 reporter inhibitors, primary screen, A673 cells, NR0B1 luciferase, luminescence, MLPCN library; viability-normalised; actives 0.67% (n = 350,000); inhibition, % at 12.6 µM;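 active = mean inhibition of at least 50% after viability correction, with every replicate also passing that limit; inconclusive = mean reaches 50% but only one of two replicates passes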;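 note: firefly luciferase signal divided by Alamar Blue viability fluorescence both relative to DMSO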
PAX8 reporter: inhibitors of PAX8-driven TPO luciferase reporter, primary screen, RMG-I cells, single concentration; SteadyGlo, 24 h; inhibition, % at 12.6 µM; actives 1.2% (n = 360,000); AID 652154, 2013;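 active = mean replicate inhibition at least 60% with every replicate also reaching 60%; inconclusive = only one of the two criteria is met; inactive = mean below 60% and not all replicates reaching 60%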;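 note: luciferase light reporting Pax8 driven TPO promoter activity; plate controls were median of neutral control wells for no effect and mitoxantrone controls for full effect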
CFTR F508del cor: F508del CFTR correction, initial screen, CFBE line, single point. CFBE cells, YFP halide quenching; stimulated with forskolin plus potentiator P3; % fluorescence drop versus neutral controls. activity (quench increase), % at 7.58 µM. actives 0.36% (n = 350,000). AID 720511, 2013;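 active = mean added fluorescence quench of at least 8% versus neutral control, with both replicates also reaching 8%; inconclusive = only one of the mean or replicate conditions met; inactive = mean below 8% and not both replicates reaching 8%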;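 note: cells transiently co-express mutant CFTR-F508del with the halide-sensitive YFP; corrector assay measuring rescue of mutant channel to the surface after 24 h compound exposure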
LGR2 inh: inhibitors of bursicon-induced LGR2 CRE-luciferase signal, primary screen, cell-based, HEK293, CRE-luciferase reporter, bursicon stimulation. AID 720647, 2013. Drosophila bursicon receptor LGR2 (rickets). actives 0.35% (n = 380,000). inhibition, % at 9.99 µM. bursicon-stimulated, 4 h;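 active = drop in luminescence signal, shown as inhibition above about 50% in the replicate tests, limit read from the data, passing the limit was not always enough; inconclusive = probably only some replicates passing the limit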;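 note: agonist challenge used bursicon conditioned medium at about half maximal strength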
* = called active by the depositor; ? = inconclusive; . = not tested or not shown; ! = not active in a repeat.

SMILES | EWS-Fli inh | PAX8 reporter | CFTR F508del cor | LGR2 inh
COc1ccc(C(C(=O)NC2CCCCC2)N(C(=O)CCl)c2cccc(Cl)c2)cc1 (configuration not stated) | 53* | 115* | 2 | .
CCN(Cc1ccccc1)Cc1nc(CCc2ccccc2)no1 | 6 | -4 | 2 | -16
O=C(NCCc1ccc(Cl)cc1)c1ccc2c(c1)OCCO2 | -6 | -105 | 0 | 58*
COc1ccccc1CNN | 8 | 21 | 1 | 4
Oc1cc(CNCc2ccccc2)c(O)cc1CNCc1ccccc1 | -12 | 10 | 0 | 10
CC1=C/C(=C(/c2ccc(O)c(C)c2)c2ccccc2S(=O)(=O)O)C=CC1=O | 2 | 23 | -3 | 13
CS(=O)(=O)N1CC(=O)N2[C@H](CO)[C@H](c3ccc(C#CCC4CCCC4)cc3)[C@H]2C1 | -8 | 76* | 2 | -19
O=C(Nc1ccc(N2CCN(C(=O)c3ccc(Cl)cc3)CC2)cc1)c1ccc([N+](=O)[O-])o1 | 67* | 49 | -8 | 46
COc1cccc2c1C(=O)O/C2=C/c1ccc2c(c1)OCO2 | . | . | . | 62*
CN1C(=O)c2cc(NS(=O)(=O)c3ccc(Cl)cc3)ccc2OC[C@H]2O[C@@H](CC(=O)N3CCc4ccccc4C3)CC[C@@H]21 | 19 | 74* | -1 | 11
COc1ccc(NC(=O)N(C)C[C@H]2OCc3ccccc3-c3ccccc3C(=O)N([C@H](C)CO)C[C@H]2C)cc1 | -11 | . | -1 | -4
CN1C(=O)c2cc(NC(=O)c3cccc(Cl)c3)ccc2OC[C@H]2O[C@H](CC(=O)NC3CCCCC3)CC[C@@H]21 | 0 | 70* | -1 | -6
C[C@@H]1CCCCO[C@@H](CN(C)C(=O)Nc2cccc3ccccc23)[C@@H](C)CN([C@@H](C)CO)C(=O)c2cc(NS(=O)(=O)c3ccc(Cl)cc3)ccc2O1 | 8 | 55 | -2 | 7
C[C@@H]1CN([C@H](C)CO)C(=O)c2cc(NC(=O)Nc3ccc(C(F)(F)F)cc3)ccc2O[C@@H]1CN(C)S(=O)(=O)c1ccc(F)cc1 | -3 | 9 | -1 | 17
Oc1ccc(N=Nc2ccccc2C(F)(F)F)c2cccnc12 | 3 | 92* | 1 | 46
COc1ccc(N=N/C(=C\O)C(=O)c2cccs2)cc1 | -23 | -41 | 3 | -25
CCc1ccccc1NC(=O)CN(C)C(=O)Cn1ncc(Cl)c(Cl)c1=O | 63* | 68* | . | .
Cc1ccc(N(C)S(=O)(=O)c2ccc(-c3cnc(C4CC4)o3)cc2)cc1 | 52* | 41 | 8.3* | -14
C[C@@H]1CN([C@@H](C)CO)C(=O)Cc2cc(NC(=O)Nc3ccccc3)ccc2O[C@H]1CN(C)Cc1ccc(-c2ccccc2)cc1 | 10 | 68* | -1 | 18
CC1CC(C)CN(CC(=O)c2c[nH]c3ccccc23)C1 (configuration not stated) | 10 | -27 | 0 | -3
Cc1ccc(S(=O)(=O)N(CCCc2c(C)nc(N)[nH]c2=O)Cc2ccc([N+](=O)[O-])cc2)cc1 | -10 | 33 | 1 | 4
CCOc1ccc(CCN2C(=S)N([C@@H](Cc3ccc(O)cc3)CN3CCCC3CN3C(=S)NC[C@@H]3Cc3ccc(O)cc3)C[C@@H]2CC(C)C)cc1 (some centres not stated) | 27 | 54 | 3 | .
O=C(N/N=C/c1ccc[nH]1)c1ccccc1OCc1ccc(F)cc1 | 2 | 12 | -1 | -9
O=C(N=C1SC2CS(=O)(=O)CC2N1c1ccccc1C(F)(F)F)C1CCCO1 (configuration not stated) | . | -2 | 4 | 10
Cc1n[nH]c(C)c1CCC(=O)N/N=C/c1c(C)[nH]c2ccccc12 | 27 | 85* | 1 | 7
SMILES | EWS-Fli inh | PAX8 reporter | CFTR F508del cor | LGR2 inh
COc1cc(/C=C2\COC/C(=C\c3ccc(O)c(OC)c3)C2=O)ccc1O | 77* | 53 | -19 | .
Cc1cn([C@H]2C[C@H](O)[C@@H](CNCc3ccc(N4CCN(C)CC4)cc3F)O2)c(=O)[nH]c1=O | -2 | -22 | 0 | 8
Cc1noc(C)c1S(=O)(=O)Nc1ccc2c(c1)C(=O)N([C@H](C)CO)C[C@@H](C)[C@@H](CN(C)Cc1ccc(C(=O)O)cc1)OCCCC[C@@H](C)O2 | -16 | 4 | -2 | -12
C[C@H](CO)N1C[C@H](C)[C@H](CN(C)S(C)(=O)=O)Oc2ccc(NC(=O)Nc3ccc(C(F)(F)F)cc3)cc2CC1=O | . | 28 | -2 | -13
CC12CCC(C(=O)N(NC(=O)c3cccnc3)C1=O)C2(C)C (configuration not stated) | . | 0 | . | 18
CC(C)C(=O)N1CCN(c2ccc(NC(=O)c3ccc4c(c3)OCCO4)cc2Cl)CC1 | . | . | . | 85*
COc1ccccc1Nc1nc(-c2sc(NC(=O)C(C)(C)C)nc2C)cs1 | -22 | 13 | 14* | 2
O=C1c2c(O)ccc(O)c2C(=O)c2c(NCCNCCO)ccc(NCCNCCO)c21 | 40 | 106*! | 8 | 102*
C[C@H](CO)N1C[C@H](C)[C@H](CN(C)C(=O)C2CCCCC2)OCCCC[C@H](C)Oc2ccc(NS(=O)(=O)c3ccc(Cl)cc3)cc2C1=O | 9 | ? | 2 | 12
CCCNC(=O)C[C@@H]1CC[C@H]2[C@@H](COc3ccc(NS(=O)(=O)CC)cc3C(=O)N2C)O1 | -1 | 1 | 0 | -1
C[C@@H]1CN([C@H](C)CO)C(=O)Cc2cc(NC(=O)CCCN(C)C)ccc2O[C@@H]1CN(C)S(=O)(=O)c1ccc(F)cc1 | 5 | 4 | -2 | -19
Cc1ccc(/C=N/NC(=O)c2c(-c3ccccc3)noc2C)c(O)c1 | 9 | 41 | 11* | -4
Clc1ccc(-c2nc(-c3ccncc3)no2)c(Cl)c1 | -56 | -185 | 3 | -70
O=C(N/N=C/c1ccc([N+](=O)[O-])s1)c1ccccc1 | 63* | 20 | 1 | 16
COc1ccc(-n2nnnc2S(=O)(=O)CC(=O)N2CCCCC2)cc1 | -1 | 43 | -6 | 99*
CCCNC(=O)N1CC2(CCN(C)CC2)c2c([nH]c3cc(OC)ccc23)[C@H]1CO | -1 | . | 0 | -5
COc1cc(C2c3cc4c(cc3OC(NCCc3ccccc3)C2C)OCO4)cc(OC)c1OC (configuration not stated) | 54* | 44 | 1 | -20
CCC(=O)N1C[C@@H](C)[C@@H](OC)CN(C)C(=O)c2cc(NC(=O)c3cc(C)on3)ccc2OC[C@H]1C | -11 | . | -3 | 2
CCCCN1C(=N)N([C@@H](C)CN2CCC[C@H]2CN2C(N)=NC[C@@H]2Cc2ccccc2)C[C@H]1Cc1ccccc1 | -4 | 49 | -3 | 9
C[C@H](CO)N1C[C@H](C)[C@H](CN(C)Cc2ccc3c(c2)OCO3)Oc2ccc(NC(=O)Nc3ccc(F)cc3)cc2CC1=O | 6 | 11 | -2 | -12
COc1ccc(-c2csc(NC(=S)NC(=O)/C=C/c3ccco3)n2)cc1OC | 29 | 50 | 9.7* | -17
COc1ccc(C(=O)N/N=C/c2ccc(OC)c(CN3CCN(c4ccc(F)cc4)CC3)c2)cc1 | -3 | 144* | -2 | .
CN(C)CCCNS(=O)(=O)c1ccc(N2CCN(Cc3ccc4c(c3)OCO4)CC2)c([N+](=O)[O-])c1 | 52* | 5 | -1 | 5
COc1ccc(CNC(=O)Cn2nc([N+](=O)[O-])c(Br)c2C)cc1OC | 5 | 14 | 2 | 23

Bioassay records deposited in PubChem by Broad Institute.
